The chains are these.
B1: Caulobacter ParB omega fusion; a variant is named by its letters at X, in order, B8GW30 (parent)
chain: MESVVVGEPGMSEGRRGLGRGLSALLGEVDAAPAQAPGEQLGGSREAPIEILQRNPDQPRRTFREEDLEDLSNSIREKGVLQPILVRPSPDTAGEYQIVAGERAWRAAQRAGLKTVPIMVRELDDLAVLEIGIIENVQRADLNVLEEALSYKVLMEKFERTQENIAQTIGKSXSHVANXMRLLXLPDEVQSYLVSGELTAXHARAIAAAADPVALAKQIIEGGLSVRETEALARKAPNLSAGKSKGGRPPRVKDTDTQALESDLSSVLGLDVSIDHRGSTGTLTITYATLEQLDDLCNRLTRGI

Over roughly 81,000 sequences, “one-hybrid fitness for binding NBS DNA” has its median near -0.1; the highest 2% begin near 0.36. Shown is part of a subset that was picked to be rich in the highest values. Some results are limits rather than exact numbers.

The variants in this experiment derive from B1. The experiment can be described thus: one-hybrid fitness for binding NBS DNA (the Noc-binding site; scaled: cognate 1, non-cognate 0); higher = stronger binding. As to conditions: with NBS DNA site. The procedure, abridged: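 Caulobacter ParB libraries with four specificity codons randomised were screened by bacterial one-hybrid selection in the E. coli USO strain, using a HIS3 reporter whose site lies 19 bp from the promoter. Selection ran for 48 hours at 37°C on M9 lacking histidine, with 0.1 mM IPTG and 5 mM 3-AT. Plasmids were Illumina-sequenced before and after selection, three replicate libraries were pooled, and variants with under 10 reads were dropped. Fitness is the log change in each variant's read ratio to wild type, rescaled against the cognate and non-cognate sites.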
Take GSGL: the “one-hybrid fitness for binding NBS DNA” value was no more than 0.2. Turning to NLCF, the “one-hybrid fitness for binding NBS DNA” value is no more than 0.2. The value for RCSH was 0.203; that for RRSP was no more than 0.2.

RRSS: the “one-hybrid fitness for binding NBS DNA” value was 0.643. The value for RRSN was 0.356; that for RRSD was no more than 0.2; that for RRSH was 0.439.

On to APVD, for which the “one-hybrid fitness for binding NBS DNA” value was no more than 0.2.

With VPVL, the “one-hybrid fitness for binding NBS DNA” value was no more than 0.2. The same measure for EKCM: no more than 0.2; for GETM: no more than 0.2; for NDTS: no more than 0.2.

As to HEHG, the “one-hybrid fitness for binding NBS DNA” value is no more than 0.2. With WING, the “one-hybrid fitness for binding NBS DNA” value was no more than 0.2. The same measure for QMWD: no more than 0.2; for QIWR: 0.304; for QLWR: 0.319. The value for QTWK was no more than 0.2. The same measure for QRWR: 0.796; for QRWD: no more than 0.2. As to QMWR, the “one-hybrid fitness for binding NBS DNA” value was 0.403. The value for QMWS was 0.261; that for QTWR was 0.529; that for QTWC was no more than 0.2. Regarding QSWR, the “one-hybrid fitness for binding NBS DNA” value came out at 0.365. The same measure for RLIM: no more than 0.2; for HKDT: no more than 0.2. The value for CTPT was no more than 0.2.

In the case of QQGL, the “one-hybrid fitness for binding NBS DNA” value is no more than 0.2. The value for TSVS was no more than 0.2; that for LDTG was no more than 0.2. The same measure for DILR: no more than 0.2; for RKCV: no more than 0.2; for QAWY: no more than 0.2. QKWD: the “one-hybrid fitness for binding NBS DNA” value was determined as 0.405. The value for QKWM was no more than 0.2; that for QAWR was 0.348; that for QPWR was no more than 0.2. The same measure for QKWF: no more than 0.2. The same measure for QKWS: 0.33; for QKWR: 0.462. With QKWY, the “one-hybrid fitness for binding NBS DNA” value is no more than 0.2. Take QCWR: the “one-hybrid fitness for binding NBS DNA” value was found to be 0.49. With RLLS, the “one-hybrid fitness for binding NBS DNA” value was 0.266. As for SITS, the “one-hybrid fitness for binding NBS DNA” value is no more than 0.2. The value for LTLV was no more than 0.2; that for SPPA was no more than 0.2; that for RRYH was 0.436. The same measure for RRRL: 0.25; for RRPH: 0.294. Consider RCRH, for which the “one-hybrid fitness for binding NBS DNA” value turned out to be 0.46.

For RRRH, the “one-hybrid fitness for binding NBS DNA” value came out at 0.808. The same measure for RRRE: 0.219; for RSRH: 0.335; for RREH: 0.296.

Take RPRH: the “one-hybrid fitness for binding NBS DNA” value was no more than 0.2. The same measure for SHTT: no more than 0.2; for VASP: no more than 0.2. The value for SECF was no more than 0.2; that for NISL was no more than 0.2; that for QYDC was no more than 0.2.

Regarding QYVC, the “one-hybrid fitness for binding NBS DNA” value is no more than 0.2. The value for QYKC was 0.371; that for QYRC was 0.38. For the variant QYNC, the “one-hybrid fitness for binding NBS DNA” value was no more than 0.2. The same measure for QYYC: no more than 0.2; for MESV: no more than 0.2. With SGNS, the “one-hybrid fitness for binding NBS DNA” value was no more than 0.2. The value for GITD was no more than 0.2; that for RVSA was no more than 0.2; that for RLYT was 0.391.

Regarding RLCP, the “one-hybrid fitness for binding NBS DNA” value is no more than 0.2. The same measure for RMCT: 0.366. RLCT: the “one-hybrid fitness for binding NBS DNA” value is 0.396. The same measure for RLGM: no more than 0.2; for RLGC: no more than 0.2; for RMCF: no more than 0.2.

As for RMCL, the “one-hybrid fitness for binding NBS DNA” value was no more than 0.2. The same measure for RLLT: 0.337. For RLCH, the “one-hybrid fitness for binding NBS DNA” value is no more than 0.2. The same measure for RLPT: no more than 0.2; for RLGT: 0.389.

With APPM, the “one-hybrid fitness for binding NBS DNA” value was no more than 0.2. The value for YKNV was no more than 0.2; that for MWIF was no more than 0.2; that for QMEK was no more than 0.2. As for LNIR, the “one-hybrid fitness for binding NBS DNA” value was no more than 0.2. Turning to FVCG, the “one-hybrid fitness for binding NBS DNA” value is no more than 0.2. For LKHR, the “one-hybrid fitness for binding NBS DNA” value is no more than 0.2. The same measure for RTCT: 0.531; for RTCK: no more than 0.2.

With RLHY, the “one-hybrid fitness for binding NBS DNA” value is no more than 0.2.

For the variant RLST, the “one-hybrid fitness for binding NBS DNA” value was determined as 0.46. The same measure for RLSP: no more than 0.2; for RLRT: 0.657; for RLIT: 0.23.

Take RLHN: the “one-hybrid fitness for binding NBS DNA” value is no more than 0.2.

RLSH: the “one-hybrid fitness for binding NBS DNA” value was no more than 0.2. The value for RTCC was no more than 0.2.

On to RLWT, for which the “one-hybrid fitness for binding NBS DNA” value came out at 0.23.

As for RLHT, the “one-hybrid fitness for binding NBS DNA” value was 0.437. The same measure for FWLT: no more than 0.2; for PFLT: no more than 0.2; for THKK: no more than 0.2.

Consider QSNE, for which the “one-hybrid fitness for binding NBS DNA” value is no more than 0.2. The same measure for SMHG: no more than 0.2; for TFYD: no more than 0.2. Turning to RCCT, the “one-hybrid fitness for binding NBS DNA” value was 0.39.

For RLDT, the “one-hybrid fitness for binding NBS DNA” value was no more than 0.2. The same measure for RLQN: no more than 0.2; for RLKP: no more than 0.2; for RLQT: 0.462. The same measure for RLKT: 0.644; for RLVT: 0.236; for RLNH: 0.201.

On to RLNT, for which the “one-hybrid fitness for binding NBS DNA” value was determined as 0.528.

Regarding RLQD, the “one-hybrid fitness for binding NBS DNA” value is no more than 0.2. The value for RPCT was no more than 0.2; that for RSCT was 0.281; that for KERP was no more than 0.2.

Consider SPFL, for which the “one-hybrid fitness for binding NBS DNA” value is no more than 0.2. The same measure for PQIR: no more than 0.2; for QSHW: no more than 0.2. The value for AERM was no more than 0.2; that for QTMC was no more than 0.2; that for QAMH was 0.219.

As to QSMH, the “one-hybrid fitness for binding NBS DNA” value is no more than 0.2. The same measure for QTMR: 0.656.

Turning to QAMN, the “one-hybrid fitness for binding NBS DNA” value was no more than 0.2. Turning to QSMR, the “one-hybrid fitness for binding NBS DNA” value amounted to 0.456. The same measure for EMMK: 0.405.

With QAMR, the “one-hybrid fitness for binding NBS DNA” value amounted to 0.45.

Regarding QSMN, the “one-hybrid fitness for binding NBS DNA” value was no more than 0.2. The value for EMMN was no more than 0.2.

For the variant EMMS, the “one-hybrid fitness for binding NBS DNA” value was no more than 0.2. The value for QTMY was 0.232; that for LIRV was no more than 0.2. RMDQ: the “one-hybrid fitness for binding NBS DNA” value is no more than 0.2. The value for VSTS was no more than 0.2; that for CNRT was no more than 0.2; that for IWRR was no more than 0.2. The value for PMRP was no more than 0.2. For the variant TVTG, the “one-hybrid fitness for binding NBS DNA” value was no more than 0.2.

Turning to HFAM, the “one-hybrid fitness for binding NBS DNA” value is no more than 0.2.

For the variant DPVR, the “one-hybrid fitness for binding NBS DNA” value is no more than 0.2. The value for CHNI was no more than 0.2; that for QRMR was 0.971; that for QKMR was 0.51.

For the variant QMMR, the “one-hybrid fitness for binding NBS DNA” value was 0.523.

Regarding QMMD, the “one-hybrid fitness for binding NBS DNA” value is no more than 0.2. Take QKMK: the “one-hybrid fitness for binding NBS DNA” value is no more than 0.2. The same measure for QCMR: 0.589; for QIMR: 0.348.

The values are drawn from a collection of fitness landscapes (doi:10.1016/j.celrep.2020.107928).
